# About 83,000 compounds went through this panel and 20% of them were active in at least one assay; those are over-represented in the sample as a whole.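 Percent growth is the endpoint: 0 to 100 indicates growth inhibition (40 means 60% inhibition), 0 means no net growth, and negative values indicate cell death.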 A number with no mark means an inactive call. The source made the active and inactive calls.
# System: SW-620 colon
# Experiment: NCI-60 one-dose screen, 48 h (100 = growth as untreated, 0 = no growth, -100 = all killed)
# Conditions: 10 µM unless noted
# Method: Growth inhibition of the SW-620 human tumor cell line is measured as a screen for anti-cancer activity. Cells are grown in 96 well plates and exposed to the test compound for 48 hours. Compounds are tested at a single concentration, which is 10^-5 M for most compounds. The reported endpoint is percent growth (GI% or GIPRCNT), where numbers from 0 - 100% represent growth inhibition, and numbers from -100% - 0 represent cell death. For example, a value of 40 represents 60% growth inhibition. A value of 0 means no net growth occurred over the course of the experiment. A value of -40 indicates 40% of cells at the beginning of the experiment died by the end of the experiment. A value of -100 means all cells are dead at the end of the experiment.
# NCI-60 Human Tumor Cell Lines Screen was performed using the standard one-dose NCI protocol, which is described in more detail at https://dtp.cancer.gov/discovery_development/nci-60/default.htm.
# Compounds with GIPRCNT values below 10 were considered active. Activity score was based on GIPRCNT using the following formula: […]
# Score is 0 for GIPRCNT values of 100 or above, 50 for GIPRCNT values of 0, and 100 for GIPRCNT values of -100.
row,Compound,growth
1,COc1ccc(OC)c(/C=C2\Oc3cc(OCCN4CCCC4)ccc3C2=O)c1,81.4%
2,COc1ccc(/C=C2\Oc3cc(OCCN4CCCC4)ccc3C2=O)c(OC)c1,79.2%
3,C=CCn1c(C)nc2ccc(Nc3nc(Nc4ccc(F)cc4)nc4ccccc34)cc21,46.1%
4,Clc1nc(Cl)c2ncn(C/C=C/Cn3cnc4c(Cl)nc(Cl)nc43)c2n1,45%
5,COc1ccc(S(=O)(=O)N2CCN(c3cc4c(cc3F)c(=O)c(C(=O)O)cn4C3CC3)CC2)c(OC)c1,105%
6,C[C@]12CC[C@@H]3c4cc(O)c(O)cc4CC[C@H]3[C@@H]1CC[C@@H]2O,30.7%
7,O=c1[nH]c(-c2cn(-c3ccc(Cl)cc3)nn2)nc2ccccc12,94.4%
8,COc1cc(CNC(=O)CSc2nc3ccccc3c(=O)n2Cc2cc(OC)c(OC)c(OC)c2)cc(OC)c1OC,109%
9,O=C1CCCCN1CCCCC#Cc1ccccc1C#Cc1ccc([N+](=O)[O-])cc1,27.3%
10,O=C(CC(O)c1ccncc1)c1ccccc1 (stereo not given),109%
11,CCCCCCCN(CCCCCCC)C(=N)c1ccc(OC)c2ccccc12,-89.1% (active)
12,O=C(Nc1cc(C(F)(F)F)cc(C(F)(F)F)c1)Nc1ccc(OCc2nnc(-c3ccc(Cl)cc3)o2)c(F)c1,22.8%
13,CCCC(C(=O)OCC)C(C)OC(=O)OCC (stereo not given),113%
14,COc1cc(NC(=O)CCl)ccc(=O)c1,69.8%
15,Nc1nn2cc(-c3ccc(Cl)s3)nc2c2ccccc12,98.6%
16,Nc1ccc(S(=O)(=O)c2ccc(Cl)cc2)cc1,94.1%
17,CSc1ccccc1C#C/C=C\C#Cc1ccccc1N1CCCCC1=O,100%
18,O=C(/C=C/CN1CCOCC1)Nc1cc2c(Nc3ccc(F)c(Cl)c3F)ncnc2cc1OCCOC(F)F,89.7%
19,CN1CCN(CCCOc2ccc3nc(Nc4ccc(C(F)(F)F)c(Cl)c4)ccc3c2)CC1,-70.4% (active)
20,C=C1C(=O)O[C@H]2[C@H]1CC/C(COC(=O)NCc1ccc(OC)cc1)=C\CC[C@@]1(C)O[C@@H]21,1.83% (active)

row,Compound,growth
1,C/C(=N\NC(=O)CC#N)c1cc2cc(Cl)ccc2o1,102%
2,O=S(=O)(NCCCNc1cc(-c2cn(-c3ccccc3)nc2-c2cccc(O)c2)ccn1)c1cccc2ccccc12,22.5%
3,O=C(CN1CCOCC1)Nc1ccc(-c2nc3ccccc3s2)cc1,108%
4,CCOC(=O)c1cc(/C(=N\O)c2cc(OC)c(OC)c(OC)c2)n2cc(C)cc(C)c12,13.3%
5,Cn1cc(C=O)c2ccccc21,95.1%
6,c1ccc2nc(-c3ccc4ccccc4n3)ccc2c1,100%
7,CC(Cc1nnc(SCC(=O)Nc2ccc(I)cc2)n1N)c1ccccc1 (stereo not given),95.5%
8,COc1cc(-c2nc(-c3nc4ccccc4[nH]3)cc3c2[nH]c2ccccc23)cc(OC)c1OC,56.5%
9,O=[N+]([O-])c1c(S(=O)(=O)O)cc2cc(S(=O)(=O)O)ccc2c1[N+](=O)[O-],105%
10,CN1C(=O)[C@H]2c3c1cccc3[C@@]13NC(=O)O[C@H]1[C@H](CCC3(C)C)C2(C)C,114%
11,CC(CCc1ccccc1)NC(=O)c1n[nH]c(=O)c2ccccc12 (stereo not given),100%
12,O=S(=O)(NCCCNc1nccc(-c2c(-c3ccc(F)c(O)c3)nc3sccn23)n1)c1ccc(Cl)cc1,99.2%
13,CC(C)(C)c1ccc(S(=O)(=O)Oc2ccc3c4c(c(=O)oc3c2)CCCCC4)cc1,55.2%
14,Cc1oc2ncnc(Nc3ccccc3)c2c1C(=O)NCCO,95.1%
15,COc1cc(CCn2nnc3c(Nc4ccc(N5CCOCC5)cc4)ncnc32)cc(OC)c1,90.8%
16,CCn1cc(C(=O)O)c(=O)c2cc(F)c(N3CCN(S(=O)(=O)c4c(C)cc(C)cc4C)CC3)cc21,95.1%
17,COc1cc(/C=C2\CCCC3=C2N=C2SC(C)=NN2C3c2cc(OC)c(OC)c(OC)c2)cc(OC)c1OC (stereo not given),10.3%
18,CC(C)C[C@H](NC(=O)Cn1ccc(NCc2ccccc2)cc1=O)B(O)O,4.73% (active)
19,CCCCCc1c(C)[nH]c(/C=c2\[nH]/c(=C3/C=c4ccccc4=N3)cc2OC)c1C,-36.1% (active)
20,COc1ccc(Cl)cc1NC(N)=S,104%
